Experimental data from publication PMC5540273 (PLoS ONE, 2017).

What was measured:
Conditions in all cases: concentration: 1 μM,replicates: in singlicate; n = 1
[1] = test system: T1, IKK-alpha
T1 construct: gene CHUK

[2] = test system: T2, IKK-beta
T2 construct: gene IKBKB

[3] = test system: T3, IKK-epsilon
T3 construct: gene IKBKE

[4] = test system: INSRR
[5] = test system: INSR
[6] = test system: IRAK1
[7] = test system: IRAK3
[8] = test system: IRAK4
[9] = test system: ITK
[10] = test system: JAK1(JH1domain-catalytic)
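Further: KINOMEscan kinase panel screen.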

Row | Compound | %Inh [1] | %Inh [2] | %Inh [3] | %Inh [4] | %Inh [5] | %Inh [6] | %Inh [7] | %Inh [8] | %Inh [9] | %Inh [10]
1 | COc1cccc(OC)c1C(=O)Nc1cccc(-c2nn3ccccc3c2-c2ccnc(Nc3cccc(F)c3)n2)c1 [GSK361065] | 0% | 0% | 4% | 0% | 0% | 0% | 0% | 0% | 93.8% | 0%
2 | OCCn1cc(-c2cnc3nnn(Cc4ccc5ncccc5c4)c3n2)cn1 | 3% | 0% | 0% | 0% | 0% | 0% | 0% | 0% | 0% | 0%
3 | Cl.Nc1n[nH]c2cc(-c3ccccn3)ccc12 [GSK2189892] | 0% | 0% | 24% | 0% | 0% | 0% | 6% | 0% | 4% | 10%
4 | Nc1nccc(-c2ccc3c(N)n[nH]c3c2)n1 [GSK1034945] | 76% | 53% | 18% | 0% | 0% | 45% | 33% | 23% | 14% | 0%
5 | Cn1ccc2ncnc(Oc3ccc(NC(=O)Nc4cc(C(C)(C)C)on4)c(Cl)c3)c21 | 17% | 9% | 0% | 19% | 20% | 61% | 17% | 33% | 16% | 6%
6 | CCn1c(-c2nonc2N)nc2cncc(CNC3CCNCC3)c21.Cl [SB-747651] | 39% | 27% | 5% | 0% | 14% | 56% | 0% | 41% | 9% | 15%
7 | O=C(NOCC1CC1)c1cc(Br)c(F)c(F)c1Nc1ccc(I)cc1Cl | 0% | 0% | 0% | 0% | 0% | 0% | 0% | 0% | 2% | 7%
8 | Cn1ccc2ncnc(Oc3ccc(NC(=O)Nc4ccnc(C(F)(F)F)c4)c(Cl)c3)c21 | 46% | 13% | 0% | 3% | 5% | 14% | 0% | 12% | 0% | 1%
9 | COC(=O)c1cccc(NC(=O)NC2CCN(c3ccnc(NCc4ccc(F)cc4)n3)CC2)c1 [GSK1379860] | 26% | 8% | 0% | 0% | 0% | 0% | 0% | 12% | 15% | 8%
10 | O=C(Nc1ccc(Oc2ccc3nc(NC(=O)C4CC4)cn3n2)c(F)c1)c1cccn(-c2ccccc2)c1=O | 0% | 0% | 0% | 0% | 0% | 0% | 0% | 0% | 1% | 8%
11 | CS(=O)(=O)Nc1ccc(-c2ccnc3[nH]ccc23)cc1 [GSK993273] | 89% | 99.1% | 34% | 0% | 0% | 61% | 49% | 24% | 13% | 70%
12 | Cn1ccc2ncnc(Oc3ccc(NC(=O)Nc4cnn(C(C)(C)C)c4)c(Cl)c3)c21 | 29% | 17% | 10% | 3% | 11% | 43% | 0% | 20% | 2% | 6%
13 | CN1CCN(CCNc2nc3cc(Oc4ccc(NC(=O)Nc5cc(C(F)(F)F)ccc5F)cc4)ccc3[nH]2)CC1.Cl.Cl [GW768504] | 0% | 0% | 14% | 0% | 5% | 0% | 5% | 0% | 0% | 28%
14 | C[C@@H]1CNc2c(sc3ccc4nc(-c5ccncc5)ccc4c23)C(=O)N1 | 14% | 0% | 0% | 0% | 0% | 78% | 42% | 0% | 0% | 0%
15 | NC(=O)c1ccc(-c2cc3ncnc(SCC(=O)O)c3s2)cc1 | 0% | 0% | 0% | 0% | 0% | 70% | 9% | 0% | 0% | 0%
16 | CCn1c(-c2nonc2N)nc2cncc(Br)c21 [SB-738004] | 12% | 0% | 26% | 0% | 0% | 63% | 0% | 0% | 0% | 18%
17 | COc1cc2c(Nc3ccc(NC(=O)c4ccccc4)cc3)ncnc2cc1OCCCN1CCOCC1 [GSK301329] | 0% | 4% | 0% | 0% | 0% | 5% | 26% | 11% | 26% | 0%

Row | Compound | %Inh [1] | %Inh [2] | %Inh [3] | %Inh [4] | %Inh [5] | %Inh [6] | %Inh [7] | %Inh [8] | %Inh [9] | %Inh [10]
18 | COc1cccc(CNC(=O)NC2CCN(c3ccnc(Nc4cc(OC)c(OC)c(OC)c4)n3)C2)c1 (stereo not shown) [GSK1379765] | 21% | 24% | 36% | 96.4% | 0% | 73% | 86% | 27% | 20% | 13%
19 | O=c1[nH]cc(-c2ccc(O)cc2)c2sc(-c3ccncc3)cc12 [GSK1033723] | 0% | 0% | 9% | 0% | 100% | 59% | 1% | 5% | 0% | 35%
20 | C[C@@H](Oc1cc(-n2cnc3ccc(-c4ccncc4)cc32)sc1C(N)=O)c1ccccc1Cl [GSK483724] | 7% | 13% | 24% | 0% | 0% | 49% | 81% | 17% | 22% | 0%
21 | CCNCC(Cc1ccccc1)NC(=O)c1cc(Br)c(-c2ccnc3[nH]ccc23)s1.Cl.Cl (stereo not shown) [GSK1383280] | 3% | 33% | 19% | 0% | 0% | 42% | 36% | 17% | 14% | 36%
22 | CNC(=O)c1ccccc1Nc1nc(Nc2cccc(CS(C)(=O)=O)c2)ncc1C.O=CO [GSK1520489] | 61% | 37% | 73% | 92.6% | 96% | 99.7% | 98.3% | 98.1% | 100% | 84%
23 | Cl.c1ccc(Oc2ccc(Nc3ccnc4cc(-c5ccc(CN6CCNCC6)o5)ccc34)cc2)nc1 [GW567142] | 0% | 0% | 42% | 0% | 20% | 0% | 0% | 5% | 2% | 21%
24 | FC(F)(F)c1cc(Br)cc(Nc2nccc(-c3cnn4ncccc34)n2)c1 [GW810578] | 13% | 9% | 0% | 11% | 8% | 92% | 58% | 0% | 0% | 3%
25 | CC(=O)c1c(-c2ccncc2)[nH]c(-c2ccncc2)c1C [GW493036] | 35% | 30% | 2% | 0% | 0% | 85% | 0% | 32% | 13% | 12%
26 | COc1cc(Nc2nccc(N3CCC(NC(=O)c4cccc(C#N)c4)C3)n2)cc(OC)c1OC (stereo not shown) [GSK1379751] | 19% | 0% | 5% | 0% | 0% | 58% | 70% | 15% | 0% | 0%
27 | CCN1CCN(CCCC(=O)Nc2n[nH]c3nc(-c4ccc(O)cc4)c(Br)cc23)CC1 [SB-731579] | 0% | 0% | 0% | 0% | 0% | 0% | 0% | 0% | 98.8% | 23%
28 | Cc1ccc(Nc2ccnc(Nc3ccc4c(c3)CS(=O)(=O)C4)n2)cc1O.Cl [GW579362] | 62% | 87% | 91% | 22% | 53% | 99.1% | 91% | 87% | 38% | 92.4%
29 | C[C@@H](Oc1cc(-n2cnc3cc(-c4ccncc4)ccc32)sc1C(N)=O)c1ccccc1Cl [GSK479719] | 37% | 50% | 0% | 0% | 0% | 48% | 0% | 26% | 11% | 0%
30 | COc1cc2nccc(Nc3ccc(Oc4ccccc4)cc3)c2cc1OC.Cl [GI261656] | 0% | 0% | 35% | 0% | 0% | 0% | 0% | 0% | 0% | 8%
31 | CSc1nccc(-c2c(-c3ccc(F)cc3)ncn2CCCN2CCOCC2)n1.Cl [SB-217146] | 0% | 0% | 0% | 0% | 2% | 25% | 0% | 0% | 6% | 0%
32 | O=C(Nc1n[nH]c2cc(-c3ccco3)ccc12)C1CC1 [SB-737447] | 0% | 0% | 0% | 5% | 2% | 0% | 0% | 0% | 0% | 2%
33 | C[C@@H](Oc1cc(-n2cnc3cc(-c4cnn(C)c4)ccc32)sc1C(N)=O)c1ccccc1Cl [GSK580432] | 0% | 8% | 4% | 1% | 0% | 45% | 34% | 25% | 23% | 0%
34 | CC(=O)Nc1ccc(-c2cc3ncnc(SCC(=O)O)c3s2)cc1 | 0% | 0% | 0% | 10% | 0% | 78% | 52% | 0% | 2% | 0%
